# A selection: hits, their analogues and other compounds. The true share with any hit is near 3.7%.
# VDR inh: blocks the human vitamin D receptor; P11473; VDR-SRC2-3 peptide fluorescence polarization, 2 h; Potency, µM, inactives show max response, negative = inhibition, hits mostly inhibitors; hit rate 0.93% among 400,000; also: potency is read from the fitted curve at half-maximal effect; % is scaled to controls: 0 for no effect and ±100 for the full control effect
#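 Compounds are added to VDR with labelled SRC2-3 coactivator peptide and held 2 h at room temperature. Inhibition of the VDR–peptide interaction is then read as a change in fluorescence polarization.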
# WRN helicase inh: blocks human WRN helicase | WRN helicase unwinding, fluorescent forked duplex, kinetic | Potency, µM (titrated, usually from 114 µM), inactives show at the top dose activity change, negative = inhibition, hits mostly inhibitors | hit rate 0.46% among 360,000 | AID 651768; also: potency is read from the fitted curve at half-maximal effect; % is scaled to controls: 0 for no effect and ±100 for the full control effect; nearly all actives have a fitted effect of over 55% in size
#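 WRN at 20 nM final was preincubated with compound for 15 min at room temperature; reaction started with 100 nM forked duplex oligonucleotide carrying fluorophore and quencher plus 2 mM ATP (final). Unwinding followed kinetically by red fluorescence (ex 525/em 598 nm).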
# FEN1 inhibitor: blocks human flap endonuclease 1 | hit rate 0.35% among 390,000 | Recombinant FEN1 flap cleavage, fluorescence, 15 min | Potency, µM (titrated, usually from 114 µM), for inactives: at the highest dose activity change, negative = inhibition, most hits filed as inhibitors | AID 588795; also: potency is read from the fitted curve at half-maximal effect; % is scaled to controls: 0 for no effect and ±100 for the full control effect; nearly all actives have a fitted effect of over 65% in size
#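 Potency values derive from four-parameter Hill fits of normalized qHTS data. The reaction used 10 nM FEN1 preincubated 15 min at room temperature with compound, then 50 nM DNA substrate, read at 0 and 15 min.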
# TCR act: T cell receptor activation | primary human leukocytes, anti-CD3, IL-2 HTRF, 48 h | Potency, µM (top dose mostly 9.22 µM), without a hit: top-dose activation of IL-2 secretion, most hits filed as activators | 330,000 tested, under 10 active | AID 504894; also: % of control where 0% means no effect
#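 HTRF read-out of IL-2 secretion: europium cryptate donor excited at 320nm, d2 acceptor emission at 665nm. Cells were primary human leukocytes incubated 48 hr with compounds and a-CD3 beads, supplying TCR signal only.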
# PLK1 PBD block: inhibitors of human PLK1 polo-box domain binding; hit rate 2.8% among 360,000; P53350; Plk1 PBD binding of FITC phosphopeptide, fluorescence polarization; AID 720504; Potency, µM, without a hit: max response, negative = inhibition, actives largely listed as inhibitors; also: potency is read from the fitted curve at half-maximal effect; series mostly up to about 57 µM; % is scaled to controls: 0 for no effect and ±100 for the full control effect; nearly all actives have a fitted effect of over 65% in size
# PI5P4K alpha inh: inhibitors of human PI5P4K alpha; P48426; PI5P4Kalpha enzyme, ADP-Glo luminescence, 60 min; hits give low values; max response, %; hit rate 1.2% among 330,000; active = max response of -50% or lower; inconclusive = between -30% and -50%; inactive = -30% or higher; also: value at the top dose of about 77 µM; % is scaled to controls: 0 for no effect and ±100 for the full control effect
# Target sequence (P48426 whole entry, looked up): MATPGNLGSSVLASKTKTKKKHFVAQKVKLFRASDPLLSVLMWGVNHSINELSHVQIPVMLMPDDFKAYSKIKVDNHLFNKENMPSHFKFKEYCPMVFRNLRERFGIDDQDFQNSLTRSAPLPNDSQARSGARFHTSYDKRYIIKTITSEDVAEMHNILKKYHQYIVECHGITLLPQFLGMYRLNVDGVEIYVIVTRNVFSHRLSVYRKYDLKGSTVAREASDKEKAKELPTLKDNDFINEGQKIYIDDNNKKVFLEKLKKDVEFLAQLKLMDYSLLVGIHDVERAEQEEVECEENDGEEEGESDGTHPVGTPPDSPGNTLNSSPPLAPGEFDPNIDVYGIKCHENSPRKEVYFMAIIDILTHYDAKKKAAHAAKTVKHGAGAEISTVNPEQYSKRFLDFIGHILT
#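 Enzyme plus substrate dispensed, test compounds pinned in, then ATP (5 microM final) added. After 60 min at RT, ADP-Glo reagent 1 for 45 min and reagent 2 for 30 min preceded luminescence imaging.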
# Starred values were filed as active, the others as inactive; ? = inconclusive; · = no result shown; ! = not confirmed by another sample; [ ] = another dose, or the depositor's remark. Unless noted, calls follow the shape of the dose curve; as a rule, active = well fitted curve in the direction sought with a large enough effect; inconclusive = small, poorly fitted or top-dose-only effect, or another doubt; inactive = no such curve, though single readings can be large; an effect the other way counts as inactive or inconclusive.
SMILES,VDR inh,WRN helicase inh,FEN1 inhibitor,TCR act,PLK1 PBD block,PI5P4K alpha inh
COc1cccc(/C=C2/SC(=S)N(CCC(=O)N3CCOCC3)C2=O)c1,-10%,3%,7%,0%,30µM*,-7
Cc1cccc(-c2cc3nc(C)cc(C)n3n2)c1,-1%,-30%,-3%,3%,21µM*,-3
COc1ccc(NC(=O)c2c(NC(=O)COc3ccccc3)sc3c2CCCCC3)cc1,-20%,·,0%,·,·,·
O=C(NCC(=O)N(c1ccc(Cl)cc1)C(C(=O)NC1CCCC1)c1ccncc1)c1ccco1 (configuration not stated),11%,-2%,0%,-6%,-6%,-7
Cc1cccc(Nc2nnc(SC/C(O)=C(\C#N)c3nc4ccccc4[nH]3)s2)c1C,19%,-31%,-9%,4%[46.1 µM],-21%,-59*
C/C(=N\Nc1ccc([N+](=O)[O-])cc1[N+](=O)[O-])c1cccnc1,-13%,1%,8%,-5%,-5%,-2
c1ncc(-c2ccoc2)c(NC2CC2)n1,50µM*,·,·,·,·,·
CCOC(=O)c1c(NC(=O)C2CCCO2)sc(C(N)=O)c1C (configuration not stated),-6%,4%,-8%,3%[46.1 µM],-19%,-11
O=C(c1csnn1)N1CCC[C@@]2(CCN(c3ccncc3)C2)C1,71µM*,·,·,·,·,·
COc1cccc(CN2CC(C(=O)NCCOc3cccnc3)CCC2=O)c1 (configuration not stated),-27%,-10%,18%,3%,17µM*,2
COC(=O)c1ccc([C@H]2Nc3ccc(S(=O)(=O)Nc4ccc(F)cc4)cc3[C@H]3C=CC[C@H]32)cc1,-5%,·,-20%,·,·,·
O=C(Nc1nccs1)[C@@H]1CC=C[C@@H]2CCN(C3CC3)C(=O)[C@@H]21,·,·,20%,·,·,·
CC(C)N(c1ccc(C=O)cc1)C(C)C,·,·,-7%,·,·,·
Cc1ccc(S(=O)(=O)/N=C(/NC(=S)Nc2ccccc2)c2ccccc2)cc1,-25%,-3%,-17%,0%,?,3
O=c1c(-c2ccc3c(c2)OCCO3)coc2cc(O)cc(O)c12,-7%,-2%,7%,1%,-3%,-16
O=C(N/N=C/c1cc(Br)c(O)c(Br)c1)C1CC1,-16%,0%,-3%,6%,-4%,?
O=C1NC(=Nc2ccc3ccccc3c2)S/C1=C/c1ccco1,1%,-4%[11.6 µM],-8%,-2%,-29%,-55*
O=c1c2nnn(Cc3ccc(Cl)cc3)c2ncn1Cc1ccc(F)cc1,-4%,-4%,-18%,·,-1%,·
COc1ccc2c(c1)cc1c(=O)n(CC(=O)NCCc3ccccc3)nc(C)n12,-1%,·,-4%,·,·,·
O=C(Cc1cccc2c(=O)cc(-c3ccccc3)oc12)OCCN1CCOCC1,·,-9%,·,·,-5%,2
COc1ccc(NC(=O)c2ccc3c(c2)nnn3C2CCCC2)cc1Cl,6%,·,17%,·,·,·
Cn1c(=O)c(C(=O)CN2CCc3ccccc32)c(N)n(Cc2ccccc2)c1=O,?,4%,-1%,3%[46.1 µM],30µM*,-19
CC(=O)c1cccc(S(=O)(=O)NC2CC2)c1,-4%,3%,8%,-6%[46.1 µM],27µM*,-9
COc1ccc(CN(C)C2CCCCC2)cc1,?,1%,-15%,-2%,24µM*,·
CSC1=N/C(=C\c2ccc(Cl)cc2)C(=O)N1N(C)C,-1%,5%,-4%,-3%,0%,29
SMILES,VDR inh,WRN helicase inh,FEN1 inhibitor,TCR act,PLK1 PBD block,PI5P4K alpha inh
O=C1NN(c2ccccc2)C(=O)/C1=C/c1cccs1,·,·,·,3%[46.1 µM],·,·
COc1cc(C)ccc1OCCOc1c(Cl)cc(Cl)cc1Cl,-1%,-30%[57.1 µM],-13%,-6%,-4%,3
O=[N+]([O-])c1ccc(Sc2cccc3cccnc23)c([N+](=O)[O-])c1,?,25%,-1%,3%,6.7µM*,-1
CCOc1ccc(C2c3[nH]c4ccccc4c3CCN2C(=O)Cc2cccc(OCC)c2OCC)cc1 (configuration not stated),14%,·,-20%,·,·,·
CCCC/C=C/[C@H](c1ccccc1)[C@H](CO)Cc1ccc2ccccc2c1,-14%,·,-34%,·,·,·
COc1cccc2c(C)nc(Nc3nc(CSc4nnc(C)s4)cc(=O)[nH]3)nc12,79µM*,-7%[57.1 µM],50µM*,2%,24µM*,-17
C=CCOn1c(=O)c(-c2cccs2)[n+]([O-])c2ccccc21,-11%,-1%,6%,3%,0.84µM*,·
O=C(CSc1n[nH]c(=O)[nH]c1=O)N/N=C/C=C\c1ccccc1,2%,-4%[57.1 µM],0%,11%,24µM*,-21
Cc1ccc(C(NC(=O)N2CCOCC2)C(Cl)Cl)cc1F (configuration not stated),-2%,0%,18%,0%[46.1 µM],27µM*,4
Cc1c(NC(=S)N/N=C/c2cc([N+](=O)[O-])ccc2O)c(=O)n(-c2ccccc2)n1C,1%,-10%,-2%,9%,-12%,-61*
COC(=O)c1c(NC(=O)COC(=O)c2ccccc2O)sc2c1CCCCC2,-1%,2%[57.1 µM],6%,-8%[46.1 µM],-4%,1
CCN1CCN(Cc2ccc(NC(=O)c3ccc(C)c(NC(=O)N4CCNC4=O)c3)cc2C(F)(F)F)CC1,5%,0%,3%,-5%,-8%,-4
Oc1nc(Nc2ccc(F)cc2)sc1/C=C1\C=Nc2ccccc21,10%,-5%,-10%,1%,-13%,?
O=C(CCCn1c(=O)c2sccc2n(Cc2cccc(Cl)c2)c1=O)NCc1ccc2c(c1)OCO2,2%,·,-5%,·,·,·
CCOCCc1nnc(NC(=O)CSc2ccccc2)s1,-9%,1%,7%,-7%,?,1
COc1ccc(/C=C/C(=O)Nc2sc3c(c2C(N)=O)CCC(C)C3)cc1OC (configuration not stated),1%,·,1%,·,·,·
O=C(N/N=C/c1c[nH]c2ccccc12)c1cc(Cl)ccc1O,33%,-16%,1%,1%,-16%,-55*
C=C(C)C(=O)Oc1ccc(N=Nc2ccc(C)cc2)ccc1=O,?,40µM*,?,3%,21µM*,-12
COC(=O)c1ccc(NC(=O)C(=O)NCC2CCCO2)cc1 (configuration not stated),-30%,2%,16%,0%[46.1 µM],30µM*,-18
CC(=O)C1=C(O)C(=O)N(Cc2cccnc2)C1c1ccc(O)cc1 (configuration not stated),-1%,-3%[57.1 µM],?,5%,27µM*,1
Cc1ccsc1CCNC(=O)C1CCC(=O)N(CCc2cccc(F)c2)C1 (configuration not stated),-12%,4%,0%,-2%,-1%,-1
c1ccc(C2=Nn3c(Cn4nnc5ccccc54)nnc3SC2)cc1,9%,-3%,10%,-6%,3%,4
COc1ccccc1NS(=O)(=O)c1cc(NC(=O)C2CCC2)ccc1N1CCCCC1,?,0%,2%,1%,6µM*,-18
CC(C)=CCCC1(C)C=Cc2c(O)c3c(c(CC=C(C)C)c2O1)OC12C(=CCCC1C(C)(C)O[C@@]2(C/C=C(\C)C(=O)O)C(=O)O)C3=O (some centres not stated),45µM*,·,·,·,·,·

# Assay outcomes: PubChem, National Center for Advancing Translational Sciences (NCATS)
